± gives the standard deviation of the averaged measurements. Over roughly 33,000 sequences, “E-score (rank enrichment, -0.5 to 0.5)” has its median near -0.0043; the highest 2% begin near 0.24. Many of the other results were omitted from the sample, so the highest values are more common in it than they were.
system: 2Sp-muMax20 (muMax20 with two 2,6-bis(methyl)pyridine Cys staples); assay: PBM 8-mer E-score (E-score (rank enrichment, -0.5 to 0.5)); higher = stronger preferential binding
Experimental: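 Protein binding microarray (universal PBM chip covering all 10-mers in fixed probe flanks) with chemically synthesized human Max(13-93) bHLH-LZ analogs (not full-length Max) bearing noncanonical residues (hArg, Tha, Aib, Nle at 65) and aromatic Cys staples. Read-out per 8-mer (and its reverse complement): E-score (rank-based enrichment, -0.5 to 0.5) and Z-score of median probe intensity.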

Row | Sequence | PBM 8-mer E-score
1 | GCTAGTCA | 0.103 ± 0.052
2 | AGATGTAG | 0.167 ± 0.023
3 | ATTATGCC | 0.128 ± 0.012
4 | CGTGACCA | 0.1 ± 0.098
5 | AATAATGA | 0.238 ± 0.017
6 | ACCGGTAG | -0.253 ± 0.036
7 | GATAATGA | 0.00488 ± 0.095
8 | GGCGGACC | -0.233 ± 0.004
9 | CGTATAAG | 0.0589 ± 0.0073
10 | CCCTGGGA | -0.29 ± 0.01
11 | ATACGCAG | 0.0458 ± 0.043
12 | ACACTTTG | 0.0709 ± 0.076
13 | AGGGGTTA | 0.124 ± 0.052
14 | ATATTCAT | 0.299 ± 0.027
15 | GACTTGTA | 0.124 ± 0.17
16 | AAATTCTT | 0.0344 ± 0.11
17 | CGAATGCA | 0.32 ± 0.04
18 | CCCACCGC | 0.0543 ± 0.035
19 | ATTCTACA | 0.253 ± 0.021
20 | AATCCAGA | 0.124 ± 0.08
21 | CTCATGAA | 0.0567 ± 0.055
22 | CAGCGGGG | -0.157 ± 0.043
23 | CCAAGAGC | -0.0397 ± 0.036
24 | GAGGTCCC | -0.243 ± 0.0028
25 | GTCAAATA | 0.163 ± 0.093

Row | Sequence | PBM 8-mer E-score
26 | AATGCGAC | 0.0252 ± 0.028
27 | ACGCATGA | 0.136 ± 0.0059
28 | CATACAAA | 0.0246 ± 0.065
29 | AAATAGAT | 0.227 ± 0.023
30 | ACCGGCAT | -0.121 ± 0.029
31 | AGGGGTTG | 0.258 ± 0.045
32 | AAATCAGG | 0.041 ± 0.025
33 | GAGCTTAC | 0.0525 ± 0.066
34 | ATGTATTA | 0.21 ± 0.014
35 | AATAGTAG | 0.0793 ± 0.083
36 | CCCCAGGG | -0.293 ± 0.032
37 | ACGTGAAC | 0.0294 ± 0.091
38 | CTAATTAA | 0.0684 ± 0.14
39 | AGGAATGA | 0.0595 ± 0.018
40 | AAACTTGC | 0.267 ± 0.039
41 | CTTATATA | 0.166 ± 0.073
42 | AGAAACCG | -0.0327 ± 0.035
43 | CACCTTTA | -0.0135 ± 0.041
44 | AATCTATC | 0.061 ± 0.099
45 | GCATGTGA | 0.183 ± 0.082
46 | ATGCGCAT | 0.335 ± 0.061
47 | CCCACTTA | 0.236 ± 0.023
48 | AAATTATC | 0.199 ± 0.084
49 | AACTCATG | 0.176 ± 0.077
50 | ATAAGGGA | 0.102 ± 0.04

Row | Sequence | PBM 8-mer E-score
51 | CGTGGAAG | 0.163 ± 0.035
52 | ATTATATC | 0.243 ± 0.051
53 | ACCCCAAT | 0.248 ± 0.017
54 | CCGGCAGG | -0.199 ± 0.041
55 | AGGATCAC | 0.0434 ± 0.0027
56 | CTCCTCTA | -0.151 ± 0.013
57 | TACCTCGA | -0.079 ± 0.12
58 | ATAAATAA | 0.171 ± 0.053
59 | AAGCATGA | 0.0552 ± 0.075
60 | ACCCCTTC | 0.273 ± 0.015
61 | CGCGCGCC | 0.243 ± 0.006
62 | AACACGTA | 0.0789 ± 0.055
63 | GGCCTTAA | 0.0324 ± 0.052
64 | GACTTCAA | 0.0921 ± 0.077
65 | ATACAAGA | 0.0902 ± 0.1
66 | AATGTGAA | 0.154 ± 0.12
67 | TGGATACA | 0.213 ± 0.13
68 | ATCCCCAG | 0.0388 ± 0.058
69 | ATACATAC | 0.0484 ± 0.023
70 | AACACATG | 0.224 ± 0.05
71 | CCATAATA | 0.161 ± 0.054
72 | GTCTGGAA | -0.0499 ± 0.016
73 | AATGAATA | 0.259 ± 0.064
74 | CCCAAACC | 0.0283 ± 0.012
75 | ATCGAAGG | -0.0475 ± 0.11

Row | Sequence | PBM 8-mer E-score
76 | CTGGTAGC | -0.131 ± 0.011
77 | TGTGCACA | 0.0196 ± 0.045
78 | CAAATGGG | 0.236 ± 0.052
79 | GCTAGCTA | -0.00454 ± 0.02
80 | CTCGCTTC | -0.0128 ± 0.0032
81 | GTATTCTA | 0.134 ± 0.021
82 | ACTGAATG | -0.0577 ± 0.048
83 | ATTTAATG | 0.122 ± 0.031
84 | ACGTGCTG | 0.12 ± 0.063
85 | AAACCCCC | -0.303 ± 0.11
86 | CTTGATTA | 0.0552 ± 0.1
87 | GAGGTACA | -0.0106 ± 0.013
88 | TAAATGCA | 0.238 ± 0.1
89 | TCCCTTCA | 0.107 ± 0.057
90 | ATAACTAA | 0.174 ± 0.018
91 | GGAGGGAA | -0.0234 ± 0.062
92 | ACGTGTAT | 0.336 ± 0.015
93 | ACCCCACA | 0.239 ± 0.02
94 | CTCCATCA | 0.0787 ± 0.11
95 | AATATAAC | 0.203 ± 0.11
96 | ACATGGGG | 0.246 ± 0.072
97 | GAACGAAC | -0.022 ± 0.033
98 | CTTATAAC | 0.0403 ± 0.076
99 | GGATTCTA | 0.0681 ± 0.064
100 | AAGCATGG | 0.221 ± 0.0031

Row | Sequence | PBM 8-mer E-score
101 | AGCCCACC | -0.0175 ± 0.041
102 | CATACTAG | 0.243 ± 0.0018
103 | AGGTGGAG | -0.0381 ± 0.055
104 | TCGTCCAA | -0.0225 ± 0.01
105 | ATATTCAA | 0.157 ± 0.012
106 | CCCACGCG | 0.231 ± 0.014
107 | ATTACTAC | 0.256 ± 0.011
108 | CAGCCCCC | -0.165 ± 0.099
109 | GTGCAGTA | 0.106 ± 0.039
110 | ATCCTCTA | -0.0199 ± 0.026
111 | GTATGTAA | 0.236 ± 0.055
112 | GCACGTGA | 0.29 ± 0.034
113 | CTATTCTA | 0.227 ± 0.043
114 | GCCAATGA | 0.00492 ± 0.00047
115 | GAGAGCAA | -0.127 ± 0.12
116 | ACCCACCC | 0.424 ± 0.043
117 | TCGCGCGA | 0.265 ± 0.11
118 | CGAGGTTC | -0.105 ± 0.037
119 | CTATTTCC | 0.26 ± 0.051
120 | AGACCAAC | -0.0312 ± 0.013
121 | ATAATCAG | 0.304 ± 0.005
122 | CAAATCAA | 0.237 ± 0.0084
123 | GCTAAGTA | 0.034 ± 0.091
124 | CATTATAG | 0.0091 ± 0.076
125 | CCCCCACA | -0.205 ± 0.084

Row | Sequence | PBM 8-mer E-score
126 | ACACAATA | 0.247 ± 0.029
127 | TATTATCA | 0.122 ± 0.025
128 | AACTTGTA | 0.0176 ± 0.02
129 | ACGTGACC | 0.149 ± 0.063
130 | ATGCATGC | 0.262 ± 0.048
131 | CGGGTATA | 0.0393 ± 0.086
132 | GGGTGAAC | -0.0445 ± 0.0025
133 | CGTTACGC | -0.173 ± 0.044
134 | TAAATAAA | 0.129 ± 0.012
135 | ATGACTTC | 0.112 ± 0.019
136 | AACCCACC | 0.267 ± 0.025
137 | ATCACGGA | -0.0223 ± 0.047
138 | ATGCATTG | 0.165 ± 0.0071
139 | TCGGTTAA | -0.144 ± 0.038
140 | AATGATAG | 0.176 ± 0.039
141 | GAACAAAC | 0.046 ± 0.051
142 | CGCCTAGA | -0.246 ± 0.079
143 | ACGTGAAA | 0.243 ± 0.025
144 | CTCGGGTA | -0.193 ± 0.024
145 | CAAAACCA | 0.218 ± 0.056
146 | CATATTAG | 0.222 ± 0.025
147 | AAGATATA | 0.259 ± 0.022
148 | ACATTTTA | 0.232 ± 0.019
149 | ATCATATA | 0.254 ± 0.041
150 | GGTGTTGA | 0.0564 ± 0.02

Row | Sequence | PBM 8-mer E-score
151 | ACGTGCCG | 0.0769 ± 0.0064
152 | AATGTGGT | 0.0284 ± 0.063
153 | GGCCTAGA | -0.101 ± 0.039
154 | GAAATCAA | 0.0712 ± 0.019
155 | TGCTGCAA | 0.0638 ± 0.096
156 | CGCGTGTC | 0.139 ± 0.067
157 | GATAACTA | 0.245 ± 0.029
158 | CATGTTTA | 0.24 ± 0.056
159 | AGAACACC | 0.0163 ± 0.039
160 | AATATCAC | 0.189 ± 0.038
161 | AGGCGGGA | 0.0612 ± 0.085
162 | GACCCATA | 0.188 ± 0.032
163 | ACCTTGAT | 0.0217 ± 0.046
164 | AATCACGA | -0.0412 ± 0.011
165 | TGTGCAAA | -0.0258 ± 0.033
166 | ACGCCCCG | -0.107 ± 0.028
167 | CTGGGTCA | -0.0254 ± 0.017
168 | AGGTGCGC | -0.139 ± 0.056
169 | ATTGTCTG | 0.0837 ± 0.039
170 | GCGAAGGA | -0.1 ± 0.011
171 | TTAATTAA | 0.303 ± 0.081
172 | TTCCCCAA | 0.173 ± 0.06
173 | ATTGTATC | 0.254 ± 0.043

Reference: the supplement of paper PMC12636033
